This is an account of results in ChEMBL document CHEMBL4513216, “Probing the Open Global Health Chemical Diversity Library for Multistage-Active Starting Points for Next-Generation Antimalarials” (ACS Infect Dis, 2020).

Hit rate of the full screen: of about 69,000 compounds, about 8,600 (12%) showed an effect of 50% or more. The sample as a whole holds a higher share of strong results than the screen did.

This experiment has as its system Plasmodium berghei. As to the kind of experiment: Screen against P. berghei liver stage (PbLuc), transformed with Luciferase, at 10uM. The format is functional, HepG2. Conditions: tested at 10 uM.
For the compound `CN(C)CCn1c([C@@H]2CCCO2)cc2cccnc21`, the INHIBITION is given as 26.8%.
`CN(C)CCCNC(=O)C1CC(=O)N(c2n[nH]c3cccc(F)c23)C1` (centres undefined): the INHIBITION was 14.6%.
Then `Cc1ccc(CNC(=O)c2ccc(F)cc2)o1`, with 0.868%.
The value for `CCn1nc2c(cc1=O)CN(Cc1nc3ccccc3o1)CC2` was 8.24%; that for `COCC(=O)NC(CC(C)C)c1nc2cccnc2n1C` (centres undefined) was -0.232%; that for `O=C(C1CC1)N1CCN2C[C@@H](CO)[C@H](c3ccccc3)[C@H]2C1` was 49.5%.
On to `CCC(C)(NCC(=O)Nc1nc(C)cs1)c1nc(C)cs1` (centres undefined), for which the INHIBITION was 12.2%.
Regarding `CC(C)c1n[nH]c(C2CN(C(=O)Cn3ccccc3=O)CCO2)n1` (centres undefined), the INHIBITION is 62.1%.
Then `O=C(C1CC1)N1C[C@H]2CCCN(S(=O)(=O)c3ccc4c(c3)CCC4)[C@H]2C1`, with 58.8%; and `O=C1CCC[C@]2(CN(S(=O)(=O)N3CCOCC3)C[C@H]2c2cccnc2)N1`, with 41.5%; and `CS(=O)(=O)NCc1cccc(COC2CCCCC2)c1`, with 9.63%.
The value for `CC(=O)N1CCC2(CCCN(S(=O)(=O)c3ccc(F)cc3)C2)C1` (centres undefined) was -4.82%; that for `CSCC[C@@H](CO)NC(=O)c1sc(-c2ccccc2Cl)nc1C` was 9.84%; that for `CC(C)[C@H](Nc1cc(-c2ccncc2)nc2ccnn12)C(N)=O` was 25.5%.
As to `O=C(O)c1cccc(CN2CCCC(c3ccn[nH]3)C2)c1` (centres undefined), the INHIBITION came out at 21.45%.
Consider `COCC(O)CN(C)c1cc(C(F)(F)F)nc(-c2cccnc2)n1` (centres undefined), for which the INHIBITION amounted to 85.1%.
`O=C1NC2(CCc3ccccc31)CCN(C(=O)c1cccnc1)C2` (centres undefined): the INHIBITION was 12.085%.
For the compound `O=C1NCC[C@]12CN(Cc1ccncc1)C[C@H]2c1ccccc1`, the INHIBITION was found to be 51.3%.
Then `O=C(NCC(O)c1ccc(F)c(F)c1)c1cccnc1O` (centres undefined), with 36.8%; and `CN(C)CCn1c(=O)n(C)c(=O)c2ccccc21`, with -40.3%.
In the case of `O=C(CCO)N[C@H]1CN(CC2CCC2)C[C@@H]1c1ccccc1`, the INHIBITION came to -13.1%.
The value for `CCOc1ccc(CN2CCCC(c3cc4ncccc4[nH]3)C2)cc1` (centres undefined) was 81.5%.
The value for `Cc1nn(C)c2c(NCc3cccnc3)nc(C3CC3)nc12` was 35.1%; that for `CCN1CCN(C(=O)COCc2cccc(OC)c2)CC1` was -28.675%; that for `CCC(=O)Nc1cccc(OCC(=O)N(C)Cc2nc(C)c[nH]2)c1` was 3.82%.
As for `O=C(CCNCc1cc(O)c2cc(F)ccc2n1)N1CCCC1`, the INHIBITION is on record as 30.4%.
The value for `Cc1cccc(N2CCC(NCc3cnc(C4CCC4)s3)CC2)n1` was 36.5%.
Take `O=C(NCC1CCCN1CCc1ccccc1)NCC1(O)CCC1` (centres undefined): the INHIBITION is 19.2%.
The value for `O=C(Cc1ccn[nH]1)Nc1cncc(Br)c1O` was 22.6%; that for `CCSCc1nc(O)c2nnn(C3CCN(Cc4ccoc4)CC3)c2n1` was 18.39%; that for `CC(=O)NCc1nnn2c1CN(c1ncc(C)cn1)CCC2` was 21.3%.
As to `NC(=O)C1(Cc2ccc(-c3ccccc3)cc2)CCNC1` (centres undefined), the INHIBITION stood at 52.7%.
The value for `O[C@@H]1C[C@H]2CN(CC3CCCCC3)[C@H](Cc3ccccc3)CN2C1` was 16.2%.
Then `O=C(CCc1ccccc1)NCC(O)c1c(F)cccc1F` (centres undefined), with 45.7%.
Then `O=C(c1cccc(Cl)c1)N1CC[C@H]2[C@H]1CCN2CC1CC1`, with 64.9%; and `Cn1cc(CC(=O)N2CCCC(c3cc(C(F)(F)F)[nH]n3)C2)cn1` (centres undefined), with 7.97%.
With `O=C(c1cscn1)N1CCC2(CCN(Cc3nccs3)CC2)C1`, the INHIBITION was 14.8%.
With `CC(C)(C)OC(=O)NCCNC(=O)c1ccc(-c2ccco2)[nH]c1=O`, the INHIBITION turned out to be 7.12%.
For `Cn1cccc1CN1CCC2(CC1)CC(Oc1cccnc1)C2`, the INHIBITION is reported as 24.6%.
As for `Cc1cc(OCC(N)=O)ccc1NC(=O)C(C)Cc1ccccc1F` (centres undefined), the INHIBITION was found to be 39.6%.
`Cc1cncc(C(=O)N2CCC3(CCCN(c4nncs4)C3)C2)c1` (centres undefined): the INHIBITION was found to be 41.2%.
On to `O=S(=O)(CCNC1CCc2ncnn2C1)c1ccc(Cl)cc1` (centres undefined), for which the INHIBITION was determined as 21.5%.
`c1cc(CN2CCOCC3(CCNCC3)C2)ccn1`: the INHIBITION was 63.7%.
The value for `CC(C)Nc1ncnc2c1CCN(C(=O)c1ccncc1F)CC2` was 53.5%.
Then `Cc1cc(=O)n(CCNS(=O)(=O)c2cccc(C(F)(F)F)c2)cn1`, with 68.5%.
Then `Cc1cc(CN2CCN(CC(O)c3ccccc3)CC2)no1` (centres undefined), with 36.4%.
As for `CCCc1cncnc1N1CCC(NCCc2nc(O)cc(O)n2)CC1`, the INHIBITION is 8.23%.
On to `O=C(O)Cn1nc(C2CC2)c2c(-c3ccco3)ccnc21`, for which the INHIBITION was found to be 22%.
Then `O=C(NC1CCN(C2CC2)C1)c1cn(-c2ccc(F)cc2)nn1` (centres undefined), with 14.3%.
The value for `CS(=O)(=O)N1CCO[C@@H]2CN(Cc3ccncc3)C[C@@H]2C1` was 18.5%.
Consider `COCC(=O)NCc1cc(=O)n2c(n1)CN(Cc1ccco1)CCC2`, for which the INHIBITION worked out at 47.5%.
Then `CCc1nc(CN2CCCC2c2c(C)nn(C)c2OC)no1` (centres undefined), with 33.8%; and `NC(=O)CN(C(=O)c1cccc(C(F)(F)F)c1)C1CCCC1`, with -52.4%; and `COc1nc2c(cc1C(=O)N1CCCOC(Cn3cccn3)C1)CCC2` (centres undefined), with 59.1%.
Then `COCCNC(=O)c1ccccc1-n1cc(CN)cn1`, with 17.1%; and `Clc1ccc(CN2CCC(C3CCN(Cc4cccnc4)CC3)C2)cc1` (centres undefined), with 36.8%.
The value for `COCCNC(=O)c1cc(C)nc(C2CCN(C)CC2)n1` was -22.5%.
Turning to `CC(=O)Nc1nc(C(=O)N2CCCC2c2ccc(Br)cc2)cs1` (centres undefined), the INHIBITION is recorded as 26.4%.
Turning to `Cc1ccc([C@]2(O)CC[C@H]3CN(Cc4cccc(F)c4F)C[C@H]32)nc1`, the INHIBITION was determined as 15.9%.
The value for `COc1ccnc(N2CCN(Cc3ncc(-c4ccccc4)o3)CC2)n1` was 56%.
The value for `CCc1ncc2c(n1)CN(CC(=O)Nc1ccc(Cl)cn1)CC2` was 67.2%.
Turning to `Cc1cc(C(=O)NC2CCc3nc(C)cn3C2)[nH]n1` (centres undefined), the INHIBITION is given as -3.26%.
With `CN(Cc1noc(C2CC2)n1)C1CCN(CCn2cc(C#N)cn2)C1` (centres undefined), the INHIBITION is 37.4%.
On to `CC(=O)Nc1ccc(SCC(O)COCc2ccco2)cc1` (centres undefined), for which the INHIBITION is recorded as 26.9%.
